Measurements taken from the supplement of paper PMC4840960.
Counter-ions that a name gives are not always drawn. ± gives the standard deviation of the averaged measurements.

Each molecule was assayed on E18 rat cortical neuron-glia co-culture (assay: fiber score / MBP score (myelination specific beyond OL differentiation) (ratio); higher = more myelination-specific MBP alignment). Conditions: 5 µM; treatment time: 8 days (DIV5-DIV13).
Method in brief: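 Library compounds were applied at 1 or 5 µM in myelination medium, DIV5 to DIV13, to primary E18 rat cortical co-cultures grown at 20,000 cells/well in 96-well plates. After 4 % paraformaldehyde fixation and MBP/Olig2/DAPI immunostaining, four 10X fields per well in duplicate wells were scored. Each value is continuous MBP fiber length per Olig2+ nucleus divided by thresholded MBP area × intensity per Olig2+ nucleus.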

| Structure (SMILES) | fiber score / MBP score |
| --- | --- |
| CC1COc2c(N3CCN(C)CC3)c(F)cc3c(=O)c(C(=O)O)cn1c23 (configuration not stated) [Ofloxacin] | 0.784 ± 0.19 |
| Cc1noc(NS(=O)(=O)c2ccc(N)cc2)c1C [Sulfisoxazole] | 0.834 |
| O=C(CCNNC(=O)c1ccncc1)NCc1ccccc1 [Nialamide] | 0.524 |
| CN1CCN(CC/C=C2/c3ccccc3Sc3ccc(S(=O)(=O)N(C)C)cc32)CC1 [Thiothixene] | 1.29 |

The molecules below were run on E18 rat cortical neuron-glia co-culture (assay: myelination (MBP fiber length per Olig2+ nucleus), % of 1 µM DAPT response (DMSO = 0) (% of DAPT); higher = more myelination, active = 50 or more). Conditions: 1 µM; treatment time: 8 days (DIV5-DIV13).
Method in brief: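 Library compounds at 1 or 5 µM in myelination medium were applied from DIV5 to DIV13 to papain-dissociated E18 rat cortical co-cultures seeded at 20,000 cells/well on poly-d-lysine/laminin 96-well plates. Fixed cells (4 % paraformaldehyde) were immunostained for MBP and Olig2 with DAPI, and four 10X fields were analysed in each duplicate well. Continuous straight MBP fiber length per Olig2+ nucleus was set to 0 for 0.1 % DMSO and to 100 for a 1 µM positive control.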

| Structure (SMILES) | myelination |
| --- | --- |
| Nc1ccn([C@@H]2CS[C@H](CO)O2)c(=O)n1 [Lamivudine] | -7.54 (inactive) |
| COc1ccc2c3c1O[C@H]1C[C@@H](O)C=C[C@@]31CCN(C)C2 [Galantamine] | -60.3 (inactive) |
| Cc1onc(-c2c(Cl)cccc2Cl)c1C(=O)N[C@@H]1C(=O)N2[C@@H]1SC(C)(C)[C@@H]2C(=O)O [Dicloxacillin] | 5.21 (inactive) |
| CCOC(=O)c1ccc(OC(=O)CCCCCNC(=N)N)cc1 [Gabexate] | -20.3 (inactive) |
| C[C@]12CCC(=O)C=C1CC[C@@H]1[C@@H]2C(=O)C[C@@]2(C)[C@H]1CC[C@]2(O)C(=O)CO [Cortisone] | -12.4 (inactive) |
| CC(C)C[C@H](NC(=O)[C@@H](COC(C)(C)C)NC(=O)[C@H](Cc1ccc(O)cc1)NC(=O)[C@H](CO)NC(=O)[C@H](Cc1c[nH]c2ccccc12)NC(=O)[C@H](Cc1cnc[nH]1)NC(=O)[C@@H]1CCC(=O)N1)C(=O)N[C@@H](CCCNC(=N)N)C(=O)N1CCC[C@H]1C(=O)NNC(N)=O [Goserelin] | -8.02 (inactive) |
| COc1cc(NC(C)CCCN)c2ncccc2c1 (configuration not stated) [Primaquine] | -0.112 (inactive) |
| CC1(C)S[C@@H]2[C@H](NC(=O)COc3ccccc3)C(=O)N2[C@H]1C(=O)O [Penicillin V] | -3.1 (inactive) |
| COc1cc2nc(N3CCN(C(=O)C4COc5ccccc5O4)CC3)nc(N)c2cc1OC (configuration not stated) [Doxazosin] | -45.2 (inactive) |
| CCCN(CCC)S(=O)(=O)c1ccc(C(=O)O)cc1 [Probenecid] | 0.863 (inactive) |
| CC1(C)S[C@@H]2[C@H](NC(=O)Cc3ccccc3)C(=O)N2[C@H]1C(=O)O [Penicillin G] | 12.3 (inactive) |
| C[C@H](CCC(=O)O)[C@H]1CC[C@H]2[C@@H]3[C@H](O)C[C@@H]4C[C@H](O)CC[C@]4(C)[C@H]3CC[C@]12C [Chenodeoxycholic Acid] | -8.08 (inactive) |
| CC(=O)OCC[N+](C)(C)C [Acetylcholine] | -17.4 (inactive) |
| O=C1c2c(O)cc(O)cc2OC(c2ccc(O)c(O)c2)C1O (configuration not stated) [Taxifolin] | -33.2 (inactive) |
| NC(=O)OCC(COC(N)=O)c1ccccc1 [Felbamate] | -15.5 (inactive) |
| N[C@@H](Cc1cc(I)c(Oc2ccc(O)c(I)c2)c(I)c1)C(=O)O [Triiodothyronine] | -11.4 (inactive) |
| OC(CCN1CCCC1)(c1ccccc1)C1CCCCC1 (configuration not stated) [Procyclidine] | -4.99 (inactive) |
| CN1CCN2c3ncccc3Cc3ccccc3C2C1 (configuration not stated) [Mirtazapine] | -13.9 (inactive) |
| O=C1CN(/N=C/c2ccc(-c3ccc([N+](=O)[O-])cc3)o2)C(=O)N1 [Dantrolene sodium salt dihydrate] | -11.8 (inactive) |
| Nc1nc(F)nc2c1ncn2[C@@H]1O[C@H](CO)[C@@H](O)[C@@H]1O [Fludarabine] | -29.4 (inactive) |
| COC(=O)C1=C(C)NC(C)=C(C(=O)OC2CCCN(Cc3ccccc3)C2)C1c1cccc([N+](=O)[O-])c1 (configuration not stated) [Benidipine] | -35.3 (inactive) |
| CC(C)NCC(O)c1cc(O)cc(O)c1 (configuration not stated) [Metaproterenol] | -16.5 (inactive) |
| Cc1cc2c(s1)Nc1ccccc1N=C2N1CCN(C)CC1 [Olanzapine] | -0.209 (inactive) |
| CC(C)(C)NC[C@H](O)COc1nsnc1N1CCOCC1 [Timolol] | -4.47 (inactive) |
| CCS(=O)(=O)CCn1c([N+](=O)[O-])cnc1C [Tinidazole] | -10.7 (inactive) |
| CN(C)CCOC(c1ccc(Cl)cc1)c1ccccn1 (configuration not stated) [Carbinoxamine] | 3.25 (inactive) |
| CC(C)NCC(O)c1ccc(O)c(O)c1 (configuration not stated) [Isoproterenol] | 13.7 (inactive) |
| N[C@@H](C(=O)N[C@@H]1C(=O)N2C(C(=O)O)=C(Cl)CS[C@H]12)c1ccccc1 [Cefaclor] | 1.34 (inactive) |
